Test in all cases: DAPPL (digital affinity profiling via proximity ligation, sequencing); 10 mM Tris-HCl pH 7.5, 50 mM NaCl, 1 mM DTT, 4% glycerol, room temperature, 30 min; GST-TFs on glutathione beads, 16-mer random dsDNA library, 0.1% formaldehyde crosslink after washing; high values mean tight binding
The target in one assay is T1, FLI1 (Homo sapiens, UniProt Q01543 1-452).
T1 sequence: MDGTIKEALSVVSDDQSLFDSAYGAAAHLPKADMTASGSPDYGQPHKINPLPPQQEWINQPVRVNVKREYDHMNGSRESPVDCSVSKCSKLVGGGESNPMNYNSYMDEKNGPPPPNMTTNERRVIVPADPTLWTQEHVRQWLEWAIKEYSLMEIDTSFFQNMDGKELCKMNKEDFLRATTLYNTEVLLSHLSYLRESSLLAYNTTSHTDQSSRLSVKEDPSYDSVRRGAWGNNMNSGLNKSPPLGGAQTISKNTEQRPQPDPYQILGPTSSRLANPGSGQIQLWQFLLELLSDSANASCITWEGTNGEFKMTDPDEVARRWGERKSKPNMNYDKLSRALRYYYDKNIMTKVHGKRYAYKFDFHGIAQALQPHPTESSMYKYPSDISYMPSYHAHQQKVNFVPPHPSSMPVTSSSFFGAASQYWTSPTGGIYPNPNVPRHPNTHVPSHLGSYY
To be noted: protein: recombinant; tags: N-terminal GST; dsDNA, one strand shown. An outline of the steps:
(§1)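 Pools were built from human transcription factors expressed in yeast as GST fusions, captured on glutathione beads and DNA-barcoded, along with a tag-only sample. Incubation with 200 nmole of a 16-mer random double-stranded DNA library lasted 30 min at room temperature in Tris/NaCl/DTT/glycerol buffer, and was followed by washing, 0.1% formaldehyde crosslinking, proximity ligation, PCR amplification and Illumina NextSeq500 sequencing. Binding signal is the quotient of each hexamer's read frequency for a factor and its frequency for the tag-only sample.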

For the next assay, the target named is T2, ELK1 (Homo sapiens, UniProt P19419 1-428).
T2 sequence: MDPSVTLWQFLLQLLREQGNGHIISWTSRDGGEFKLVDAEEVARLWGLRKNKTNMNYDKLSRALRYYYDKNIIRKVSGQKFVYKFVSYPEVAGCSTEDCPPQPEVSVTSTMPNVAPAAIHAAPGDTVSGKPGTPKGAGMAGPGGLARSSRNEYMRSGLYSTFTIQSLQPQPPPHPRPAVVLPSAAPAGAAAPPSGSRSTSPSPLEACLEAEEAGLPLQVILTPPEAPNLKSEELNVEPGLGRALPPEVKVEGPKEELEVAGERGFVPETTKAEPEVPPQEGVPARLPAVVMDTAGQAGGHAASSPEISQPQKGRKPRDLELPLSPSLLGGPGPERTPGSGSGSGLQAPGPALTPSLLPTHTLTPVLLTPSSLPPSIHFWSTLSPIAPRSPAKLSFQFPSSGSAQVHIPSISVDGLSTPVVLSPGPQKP
The conditions noted are these: protein: recombinant; tags: N-terminal GST; dsDNA, one strand shown. Summed up: as §1

In a further assay the target is T3, GABPA (Homo sapiens, UniProt Q06546 1-454).
T3 sequence: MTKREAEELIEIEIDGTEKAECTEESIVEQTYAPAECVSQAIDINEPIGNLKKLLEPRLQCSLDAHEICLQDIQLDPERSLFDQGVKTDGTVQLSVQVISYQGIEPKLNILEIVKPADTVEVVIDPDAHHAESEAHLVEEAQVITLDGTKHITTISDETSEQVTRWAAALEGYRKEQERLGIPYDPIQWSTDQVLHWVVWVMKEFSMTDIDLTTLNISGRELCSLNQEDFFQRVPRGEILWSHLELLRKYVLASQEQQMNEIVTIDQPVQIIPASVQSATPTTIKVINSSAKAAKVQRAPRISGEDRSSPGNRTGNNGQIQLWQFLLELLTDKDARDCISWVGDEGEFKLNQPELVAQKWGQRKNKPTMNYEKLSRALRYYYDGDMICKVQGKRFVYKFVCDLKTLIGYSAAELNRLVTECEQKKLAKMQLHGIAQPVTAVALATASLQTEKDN
To be noted: protein: recombinant; tags: N-terminal GST; dsDNA, one strand shown. An outline of the steps:
as §1

A further assay addresses T4, ERG (Homo sapiens, UniProt P11308 1-479).
T4 sequence: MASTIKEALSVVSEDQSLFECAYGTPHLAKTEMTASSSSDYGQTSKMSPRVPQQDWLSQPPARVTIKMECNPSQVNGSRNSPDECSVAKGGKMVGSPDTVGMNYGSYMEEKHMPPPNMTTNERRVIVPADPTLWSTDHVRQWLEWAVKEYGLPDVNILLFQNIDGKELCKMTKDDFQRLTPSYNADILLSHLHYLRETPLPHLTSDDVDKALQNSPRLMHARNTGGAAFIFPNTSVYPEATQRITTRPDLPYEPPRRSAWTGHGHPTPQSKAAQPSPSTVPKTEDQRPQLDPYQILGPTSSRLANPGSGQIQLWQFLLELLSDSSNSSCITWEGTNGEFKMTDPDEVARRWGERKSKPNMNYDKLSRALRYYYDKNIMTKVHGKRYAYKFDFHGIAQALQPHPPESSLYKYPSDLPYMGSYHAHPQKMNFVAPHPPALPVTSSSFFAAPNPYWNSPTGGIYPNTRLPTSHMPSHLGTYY
The conditions noted are these: protein: recombinant; tags: N-terminal GST; dsDNA, one strand shown. Summed up:
as §1

Another assay has as its target ELF1 (Homo sapiens, UniProt P32519 1-619). To be noted: protein: recombinant; tags: N-terminal GST; dsDNA, one strand shown. Summed up: as §1
The target of the next assay is T5, EHF (Homo sapiens, UniProt Q9NZC4 1-300).
T5 sequence: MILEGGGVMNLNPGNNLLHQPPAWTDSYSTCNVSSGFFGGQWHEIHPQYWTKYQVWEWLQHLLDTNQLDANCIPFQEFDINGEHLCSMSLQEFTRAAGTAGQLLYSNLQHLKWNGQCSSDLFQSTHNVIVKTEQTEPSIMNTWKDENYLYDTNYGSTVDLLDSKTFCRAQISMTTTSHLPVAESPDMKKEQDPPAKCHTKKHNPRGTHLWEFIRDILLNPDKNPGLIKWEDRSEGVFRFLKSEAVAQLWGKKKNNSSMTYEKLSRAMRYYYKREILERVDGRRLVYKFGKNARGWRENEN
To be noted: protein: recombinant; tags: N-terminal GST; dsDNA, one strand shown. An outline of the steps: as §1

The next assay concerns the target SPI1 (Homo sapiens, UniProt P17947 1-270). The conditions noted are these: protein: recombinant; tags: N-terminal GST; dsDNA, one strand shown. An outline of the steps: as §1
For another assay, the target named is SPIB (Homo sapiens, UniProt Q01892 1-262). To be noted: protein: recombinant; tags: N-terminal GST; dsDNA, one strand shown. Summed up:
as §1

The next assay deals with T6, ELK3 (Homo sapiens, UniProt P41970 1-407).
T6 sequence: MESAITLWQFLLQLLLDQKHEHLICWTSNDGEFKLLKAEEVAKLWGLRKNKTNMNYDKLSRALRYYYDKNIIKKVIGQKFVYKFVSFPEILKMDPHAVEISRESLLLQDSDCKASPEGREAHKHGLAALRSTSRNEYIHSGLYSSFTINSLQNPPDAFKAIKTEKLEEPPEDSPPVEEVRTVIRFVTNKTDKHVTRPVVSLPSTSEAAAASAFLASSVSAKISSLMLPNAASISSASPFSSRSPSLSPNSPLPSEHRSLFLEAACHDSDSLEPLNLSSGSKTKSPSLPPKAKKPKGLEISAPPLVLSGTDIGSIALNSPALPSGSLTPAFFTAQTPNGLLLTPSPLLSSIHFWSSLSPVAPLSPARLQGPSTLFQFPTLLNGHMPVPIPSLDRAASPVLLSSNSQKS
The conditions noted are these: protein: recombinant; tags: N-terminal GST; dsDNA, one strand shown. Summed up: as §1

A further assay concerns the target T7, FEV (Homo sapiens, UniProt Q99581 1-238).
T7 sequence: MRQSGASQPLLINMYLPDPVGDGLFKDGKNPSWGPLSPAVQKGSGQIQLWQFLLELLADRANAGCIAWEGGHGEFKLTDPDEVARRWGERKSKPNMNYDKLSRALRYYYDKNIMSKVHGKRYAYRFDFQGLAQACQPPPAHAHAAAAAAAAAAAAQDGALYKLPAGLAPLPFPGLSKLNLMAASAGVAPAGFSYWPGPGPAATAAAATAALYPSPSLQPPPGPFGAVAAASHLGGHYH
To be noted: protein: recombinant; tags: N-terminal GST; dsDNA, one strand shown. An outline of the steps:
as §1

The target in a further assay is ETV5 (Homo sapiens, UniProt P41161 1-510). The conditions noted are these: protein: recombinant; tags: N-terminal GST; dsDNA, one strand shown. Summed up:
as §1

In another assay the target is HSF1 (Homo sapiens, UniProt Q00613 1-529). The conditions noted are these: protein: recombinant; tags: N-terminal GST; chain copies: 3; dsDNA, one strand shown. Summed up:
as §1

The target of a further assay is T8, SPIC (Homo sapiens, UniProt Q8N5J4 1-248).
T8 sequence: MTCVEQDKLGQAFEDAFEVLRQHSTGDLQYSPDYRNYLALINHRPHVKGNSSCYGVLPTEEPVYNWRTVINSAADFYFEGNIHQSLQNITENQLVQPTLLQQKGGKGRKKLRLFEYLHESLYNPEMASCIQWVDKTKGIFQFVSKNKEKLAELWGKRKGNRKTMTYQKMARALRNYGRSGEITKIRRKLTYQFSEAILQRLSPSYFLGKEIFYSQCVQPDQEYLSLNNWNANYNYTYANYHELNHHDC
To be noted: protein: recombinant; tags: N-terminal GST; dsDNA, one strand shown. Summed up: as §1

A further assay concerns the target ELF4 (Homo sapiens, UniProt Q99607 1-663). To be noted: protein: recombinant; tags: N-terminal GST; dsDNA, one strand shown. Summed up: as §1
Another assay has as its target T9, ELK4 (Homo sapiens, UniProt P28324-2 1-405).
T9 sequence: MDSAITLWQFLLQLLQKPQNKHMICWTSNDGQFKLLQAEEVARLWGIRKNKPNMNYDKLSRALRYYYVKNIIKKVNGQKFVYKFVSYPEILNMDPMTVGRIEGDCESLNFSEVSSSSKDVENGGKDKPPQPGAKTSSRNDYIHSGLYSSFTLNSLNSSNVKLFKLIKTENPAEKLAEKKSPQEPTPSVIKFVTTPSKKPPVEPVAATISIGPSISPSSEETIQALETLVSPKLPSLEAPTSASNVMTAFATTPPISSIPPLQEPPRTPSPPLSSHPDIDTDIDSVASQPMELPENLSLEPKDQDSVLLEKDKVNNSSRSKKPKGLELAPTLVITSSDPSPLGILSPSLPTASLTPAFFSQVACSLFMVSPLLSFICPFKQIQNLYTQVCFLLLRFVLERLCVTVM
The conditions noted are these: protein: recombinant; tags: N-terminal GST; dsDNA, one strand shown. An outline of the steps:
as §1

A further assay has as its target T10, ETV2 (Homo sapiens, UniProt O00321 1-342).
T10 sequence: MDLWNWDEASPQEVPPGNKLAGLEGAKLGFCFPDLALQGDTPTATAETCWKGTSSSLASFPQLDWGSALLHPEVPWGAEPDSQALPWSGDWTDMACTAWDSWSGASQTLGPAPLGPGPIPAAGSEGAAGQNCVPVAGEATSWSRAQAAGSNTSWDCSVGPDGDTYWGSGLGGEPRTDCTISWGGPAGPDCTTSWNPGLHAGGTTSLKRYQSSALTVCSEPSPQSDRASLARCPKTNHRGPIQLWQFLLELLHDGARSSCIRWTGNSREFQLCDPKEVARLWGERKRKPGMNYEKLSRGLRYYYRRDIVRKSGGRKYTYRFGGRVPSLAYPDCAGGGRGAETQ
The conditions noted are these: protein: recombinant; tags: N-terminal GST; dsDNA, one strand shown. An outline of the steps: as §1

The target of the next assay is T11, ELF3 (Homo sapiens, UniProt P78545 1-371).
T11 sequence: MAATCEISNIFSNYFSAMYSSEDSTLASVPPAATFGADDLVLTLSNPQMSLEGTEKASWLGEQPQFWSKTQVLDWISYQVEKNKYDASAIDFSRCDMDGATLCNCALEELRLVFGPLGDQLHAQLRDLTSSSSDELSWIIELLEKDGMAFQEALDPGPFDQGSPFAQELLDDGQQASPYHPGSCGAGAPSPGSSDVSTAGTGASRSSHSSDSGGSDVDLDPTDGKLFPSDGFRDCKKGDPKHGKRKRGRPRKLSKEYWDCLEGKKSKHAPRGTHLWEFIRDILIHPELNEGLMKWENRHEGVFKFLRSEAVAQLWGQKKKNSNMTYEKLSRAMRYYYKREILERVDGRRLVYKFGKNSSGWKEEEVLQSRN
To be noted: protein: recombinant; tags: N-terminal GST; dsDNA, one strand shown. An outline of the steps:
as §1

Another assay has as its target CRX (Homo sapiens, UniProt O43186 1-299). The conditions noted are these: protein: recombinant; tags: N-terminal GST; dsDNA, one strand shown. Summed up:
as §1

A further assay has as its target ETV1 (Homo sapiens, UniProt P50549 1-477). The conditions noted are these: protein: recombinant; tags: N-terminal GST; dsDNA, one strand shown. An outline of the steps: as §1

Sequence of CRX (O43186 whole entry): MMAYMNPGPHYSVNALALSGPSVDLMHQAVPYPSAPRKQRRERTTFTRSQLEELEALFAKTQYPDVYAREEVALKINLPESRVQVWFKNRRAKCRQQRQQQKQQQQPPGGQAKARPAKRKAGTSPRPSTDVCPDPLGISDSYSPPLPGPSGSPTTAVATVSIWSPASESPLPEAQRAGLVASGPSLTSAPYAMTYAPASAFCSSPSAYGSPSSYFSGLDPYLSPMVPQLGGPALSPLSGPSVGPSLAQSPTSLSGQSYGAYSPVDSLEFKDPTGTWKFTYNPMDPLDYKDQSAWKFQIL
Sequence of HSF1 (Q00613 whole entry): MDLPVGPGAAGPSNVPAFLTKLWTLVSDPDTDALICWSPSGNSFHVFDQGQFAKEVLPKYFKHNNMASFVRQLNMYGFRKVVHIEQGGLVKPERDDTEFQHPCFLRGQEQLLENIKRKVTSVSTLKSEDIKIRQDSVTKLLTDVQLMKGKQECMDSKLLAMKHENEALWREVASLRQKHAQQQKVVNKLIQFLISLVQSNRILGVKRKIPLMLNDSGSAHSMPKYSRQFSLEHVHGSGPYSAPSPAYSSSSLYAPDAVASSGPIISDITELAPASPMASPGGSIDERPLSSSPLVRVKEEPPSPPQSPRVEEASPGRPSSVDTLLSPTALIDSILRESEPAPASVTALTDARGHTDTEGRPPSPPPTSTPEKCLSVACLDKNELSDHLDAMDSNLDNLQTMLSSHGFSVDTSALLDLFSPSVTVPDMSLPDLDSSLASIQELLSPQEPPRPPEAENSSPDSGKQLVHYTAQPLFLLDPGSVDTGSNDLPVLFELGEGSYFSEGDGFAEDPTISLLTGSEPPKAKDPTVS
Sequence of SPIB (Q01892 whole entry): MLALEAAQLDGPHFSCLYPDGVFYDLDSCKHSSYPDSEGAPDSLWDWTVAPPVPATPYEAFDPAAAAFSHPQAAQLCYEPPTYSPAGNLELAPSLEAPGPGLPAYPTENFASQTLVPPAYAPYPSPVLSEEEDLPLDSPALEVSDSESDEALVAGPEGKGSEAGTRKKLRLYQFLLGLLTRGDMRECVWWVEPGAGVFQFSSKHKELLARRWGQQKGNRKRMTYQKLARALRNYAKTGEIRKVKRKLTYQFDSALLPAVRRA
Sequence of ELF4 (Q99607 whole entry): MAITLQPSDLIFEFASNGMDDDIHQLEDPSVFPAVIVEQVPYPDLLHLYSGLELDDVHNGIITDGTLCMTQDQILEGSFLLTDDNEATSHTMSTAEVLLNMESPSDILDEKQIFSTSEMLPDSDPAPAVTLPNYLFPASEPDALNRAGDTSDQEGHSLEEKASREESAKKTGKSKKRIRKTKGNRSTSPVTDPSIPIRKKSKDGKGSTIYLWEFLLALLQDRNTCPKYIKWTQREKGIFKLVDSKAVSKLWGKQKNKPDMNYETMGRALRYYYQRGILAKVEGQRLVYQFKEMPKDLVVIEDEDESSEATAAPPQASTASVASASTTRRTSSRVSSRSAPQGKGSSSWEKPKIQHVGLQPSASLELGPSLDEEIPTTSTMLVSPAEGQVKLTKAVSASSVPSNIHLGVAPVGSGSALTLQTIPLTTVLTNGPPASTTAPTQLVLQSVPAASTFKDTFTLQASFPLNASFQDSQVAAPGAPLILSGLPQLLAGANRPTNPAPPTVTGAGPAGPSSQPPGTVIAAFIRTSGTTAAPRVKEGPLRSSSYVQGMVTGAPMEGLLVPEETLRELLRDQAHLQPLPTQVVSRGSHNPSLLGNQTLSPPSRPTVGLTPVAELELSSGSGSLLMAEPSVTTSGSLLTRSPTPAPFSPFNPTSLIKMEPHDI
Sequence of ELF1 (P32519 whole entry): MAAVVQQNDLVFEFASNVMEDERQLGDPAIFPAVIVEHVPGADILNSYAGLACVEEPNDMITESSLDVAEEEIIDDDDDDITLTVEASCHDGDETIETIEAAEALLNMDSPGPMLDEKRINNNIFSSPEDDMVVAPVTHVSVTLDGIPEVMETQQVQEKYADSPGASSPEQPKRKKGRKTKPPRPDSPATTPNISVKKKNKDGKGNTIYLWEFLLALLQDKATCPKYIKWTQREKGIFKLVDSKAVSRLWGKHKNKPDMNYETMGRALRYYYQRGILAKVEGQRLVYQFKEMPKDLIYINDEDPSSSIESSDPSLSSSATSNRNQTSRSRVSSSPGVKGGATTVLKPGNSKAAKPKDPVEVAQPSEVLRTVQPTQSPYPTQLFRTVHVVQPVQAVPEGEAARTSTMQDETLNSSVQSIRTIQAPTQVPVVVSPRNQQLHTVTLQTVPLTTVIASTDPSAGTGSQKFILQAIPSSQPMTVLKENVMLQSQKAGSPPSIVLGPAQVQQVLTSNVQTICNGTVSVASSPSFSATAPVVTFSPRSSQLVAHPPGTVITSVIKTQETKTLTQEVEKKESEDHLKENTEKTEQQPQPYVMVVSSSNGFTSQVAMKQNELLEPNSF
Sequence of ETV5 (P41161 whole entry): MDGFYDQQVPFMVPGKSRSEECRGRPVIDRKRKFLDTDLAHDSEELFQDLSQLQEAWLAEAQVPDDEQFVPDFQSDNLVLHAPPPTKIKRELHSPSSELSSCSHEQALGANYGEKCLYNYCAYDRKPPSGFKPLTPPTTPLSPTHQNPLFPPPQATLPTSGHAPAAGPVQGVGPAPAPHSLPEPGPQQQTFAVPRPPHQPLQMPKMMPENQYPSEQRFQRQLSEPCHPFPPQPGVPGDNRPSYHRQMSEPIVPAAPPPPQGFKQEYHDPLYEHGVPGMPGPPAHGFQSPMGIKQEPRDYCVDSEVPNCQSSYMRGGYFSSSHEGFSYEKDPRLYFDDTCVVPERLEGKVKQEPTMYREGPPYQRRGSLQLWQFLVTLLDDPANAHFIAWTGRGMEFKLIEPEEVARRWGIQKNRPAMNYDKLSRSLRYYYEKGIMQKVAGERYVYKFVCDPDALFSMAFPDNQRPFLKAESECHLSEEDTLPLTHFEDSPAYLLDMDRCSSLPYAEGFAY
Sequence of ETV1 (P50549 whole entry): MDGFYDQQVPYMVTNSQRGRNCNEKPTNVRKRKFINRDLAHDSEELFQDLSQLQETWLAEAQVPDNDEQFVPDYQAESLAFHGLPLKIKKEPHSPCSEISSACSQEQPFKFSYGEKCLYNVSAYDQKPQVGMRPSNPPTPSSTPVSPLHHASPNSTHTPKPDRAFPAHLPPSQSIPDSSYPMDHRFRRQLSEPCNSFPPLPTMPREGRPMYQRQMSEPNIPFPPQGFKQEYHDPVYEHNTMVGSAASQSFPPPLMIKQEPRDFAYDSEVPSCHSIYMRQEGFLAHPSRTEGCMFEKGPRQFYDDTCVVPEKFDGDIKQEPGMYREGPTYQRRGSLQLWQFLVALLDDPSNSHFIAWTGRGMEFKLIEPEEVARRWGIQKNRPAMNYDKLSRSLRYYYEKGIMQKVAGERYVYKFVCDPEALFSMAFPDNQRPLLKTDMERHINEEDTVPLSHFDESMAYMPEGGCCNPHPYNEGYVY

Turning to TACGGC, the binding signal with FLI1 is 1.18 fold enrichment (6-mer frequency, TF over GST control); in the assay with ELK1, 1.25 fold enrichment (6-mer frequency, TF over GST control); with GABPA it was 1.23 fold enrichment (6-mer frequency, TF over GST control); with ERG, 1.24 fold enrichment (6-mer frequency, TF over GST control); in the assay with ELF1 it was 1.18 fold enrichment (6-mer frequency, TF over GST control); in the assay with EHF, 1.2 fold enrichment (6-mer frequency, TF over GST control). The binding signal with SPI1 is 1.18 fold enrichment (6-mer frequency, TF over GST control); with SPIB, 1.25 fold enrichment (6-mer frequency, TF over GST control); with ELK3, 1.16 fold enrichment (6-mer frequency, TF over GST control); with FEV, 1.15 fold enrichment (6-mer frequency, TF over GST control); with ETV5 it was 1.15 fold enrichment (6-mer frequency, TF over GST control); in the assay with HSF1, 1.02 fold enrichment (6-mer frequency, TF over GST control). For the same sequence, the binding signal with SPIC was 1.05 fold enrichment (6-mer frequency, TF over GST control); with ELF4, 1.28 fold enrichment (6-mer frequency, TF over GST control); with ELK4, 1.19 fold enrichment (6-mer frequency, TF over GST control); with ETV2, 1.12 fold enrichment (6-mer frequency, TF over GST control); with ELF3, 1.14 fold enrichment (6-mer frequency, TF over GST control); with CRX it was 1.2 fold enrichment (6-mer frequency, TF over GST control). Moreover, the binding signal with ETV1 was 1.14 fold enrichment (6-mer frequency, TF over GST control).

Source of the values: publication PMC7862700, “An all-to-all approach to the identification of sequence-specific readers for epigenetic DNA modifications on cytosine”.
